KCNH2 3.1 block: qHTS for Inhibitors of KCHN2 3.1: Mutant qHTS. Potassium voltage-gated channel subfamily H member 2, brain isoform KCNH2 3.1 (human). U2OS KCNH2 3.1, thallium flux FluxOr; hits give low values. 0.95% of 340,000 active. activity change, % (tested at about 1.8 µM);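 active = maximum activity change below -70%; inconclusive = maximum activity change from -70% to -50%; inactive = maximum activity change above -50%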;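 also: thallium influx rate constant from kinetic fluorescence after stimulation buffer; % is scaled to controls: 0 for no effect and ±100 for the full control effect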
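U2OS cells transduced with KCNH2 3.1 mutant virus (1.77 x 10^8 /mL, 4 h), plated overnight at 37 C, loaded 45 min with FluxOr dye plus Red40 quencher. Thallium flux rate constant from kinetic reads after stimulation buffer, normalised to controls.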
KB-3-1 cytotox: qHTS assay for MDR1-selective chemotherapeutics: Primary screen using the parental adenocarcinoma cell KB-3-1. Potency, µM (series often up to 46.1 µM), most hits filed as cytotoxic. 1.4% of 400,000 active. KB-3-1 viability, CellTiter-Glo ATP luminescence, 72 h; also: potency is read from the fitted curve at half-maximal effect; % is scaled to controls: 0 for no effect and ±100 for the full control effect; nearly all actives have a fitted effect of over 60% in size
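Luminescent ATP read-out (CellTiter-Glo) measures survival of drug-naive KB-3-1 cells after 72 h compound exposure at 37 °C. Titration series was screened from lowest to highest concentration, with DMSO vehicle plates as background controls.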
KB-V1 cytotox: qHTS assay for MDR1-selective chemotherapeutics: Primary screen using the drug-selected MDR subline cells KB-V1 | KB-V1 MDR cells viability, CellTiter-Glo, 72 h | Potency, µM (highest dose often 46.1 µM), usual class: cytotoxic | 3.4% of 400,000 active | AID 1347076, 2019; also: potency is read from the fitted curve at half-maximal effect; % is scaled to controls: 0 for no effect and ±100 for the full control effect; nearly all actives have a fitted effect of over 60% in size
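Luminescent ATP read-out (CellTiter-Glo, 10 min) measures survival of drug-selected KB-V1 MDR cells after 72 h, 37 degrees C compound exposure. Medium: phenol-red-free DMEM, 10% FBS. Values from fitted concentration-response curves.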
MCF10A rereplic: A quantitative high throughput screen for small molecules that induce DNA re-replication in MCF 10a normal breast cells | MCF 10A DNA re-replication, Hoechst nuclear intensity, 48 h | Potency, µM (highest dose often 46.1 µM), for inactives: at the highest dose activity, positive = re-replication, most hits filed as activators | 2.9% of 350,000 active | AID 624296, 2012; also: potency is read from the fitted curve at half-maximal effect; % of control where 0% means no effect; nearly all actives have a fitted effect of over 50% in size
SW480 rerep: A quantitative high throughput screen for small molecules that induce DNA re-replication in SW480 colon adenocarcinoma cells. SW480 DNA re-replication, Hoechst DNA content imaging, 48 h. Potency, µM (top dose mostly 46.1 µM), without a hit: at the highest dose re-replication activation, usual class: activators. 1.8% of 340,000 active. AID 624297, 2012; also: potency is read from the fitted curve at half-maximal effect; % of control where 0% means no effect; nearly all actives have a fitted effect of over 55% in size
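Treated cells incubate 48 hr (37 C, 5% CO2), are stained 40 min with Hoechst, and nuclear fluorescence is enumerated; a rise in nuclei with high DNA signal marks re-replication.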
KCNH2 WT inh: qHTS for Inhibitors of KCHN2 3.1: Wildtype qHTS | activity change, % at 1.84 µM | U2OS, BacMam KCNH2, thallium flux FluxOr; hits give low values | 0.37% of 340,000 active | Voltage-gated inwardly rectifying potassium channel KCNH2 (Homo sapiens), Q12809;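 active = maximum activity change below -70%; inconclusive = maximum activity change between -70% and -50%; inactive = maximum activity change above -50%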; also: % is scaled to controls: 0 for no effect and ±100 for the full control effect
Target sequence (Q12809 whole entry, looked up): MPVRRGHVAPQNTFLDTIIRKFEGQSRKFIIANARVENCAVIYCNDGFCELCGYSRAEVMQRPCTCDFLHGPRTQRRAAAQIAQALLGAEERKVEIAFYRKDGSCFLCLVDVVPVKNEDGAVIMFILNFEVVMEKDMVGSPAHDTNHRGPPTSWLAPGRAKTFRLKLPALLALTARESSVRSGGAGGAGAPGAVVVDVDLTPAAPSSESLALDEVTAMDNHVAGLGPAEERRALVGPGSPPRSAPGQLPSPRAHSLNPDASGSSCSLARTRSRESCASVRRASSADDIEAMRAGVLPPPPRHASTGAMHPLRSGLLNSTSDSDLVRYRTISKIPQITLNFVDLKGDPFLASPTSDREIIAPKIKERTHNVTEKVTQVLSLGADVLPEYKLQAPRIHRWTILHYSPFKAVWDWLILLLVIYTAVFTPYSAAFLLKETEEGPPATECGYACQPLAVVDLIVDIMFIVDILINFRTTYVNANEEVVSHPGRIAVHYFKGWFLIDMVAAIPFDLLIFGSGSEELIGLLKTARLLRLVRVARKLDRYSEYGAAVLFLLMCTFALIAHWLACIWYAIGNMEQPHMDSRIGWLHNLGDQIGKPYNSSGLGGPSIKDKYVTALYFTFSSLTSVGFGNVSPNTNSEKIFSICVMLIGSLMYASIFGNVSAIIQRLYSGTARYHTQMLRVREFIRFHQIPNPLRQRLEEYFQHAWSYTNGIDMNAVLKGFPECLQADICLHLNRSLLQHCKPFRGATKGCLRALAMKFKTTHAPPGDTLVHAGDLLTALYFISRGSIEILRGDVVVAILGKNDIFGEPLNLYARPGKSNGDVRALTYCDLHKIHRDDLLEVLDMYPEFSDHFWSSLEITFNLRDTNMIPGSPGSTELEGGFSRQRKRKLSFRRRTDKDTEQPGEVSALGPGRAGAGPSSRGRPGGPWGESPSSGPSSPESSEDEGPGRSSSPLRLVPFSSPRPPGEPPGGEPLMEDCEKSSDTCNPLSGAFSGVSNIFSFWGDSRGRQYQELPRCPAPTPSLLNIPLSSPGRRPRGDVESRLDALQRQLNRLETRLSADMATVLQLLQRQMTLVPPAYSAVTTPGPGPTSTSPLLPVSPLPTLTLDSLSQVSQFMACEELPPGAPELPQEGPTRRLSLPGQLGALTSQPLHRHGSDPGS
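U2OS cells transduced with wild-type KCNH2 virus are loaded with FluxOr dye for 45 min, and thallium flux is measured in kinetic reads before and after stimulation buffer. Rate constants are normalized to DMSO controls.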
Numbers without * were called inactive; i = inactive; u = inconclusive; x = not tested or not shown; [ ] = dose if it differs, or a comment. Compounds with a hit are over-represented: about 7.6% of the library has one in this group of screens. Unless noted, calls follow the shape of the dose curve; as a rule, active = well fitted curve in the direction sought with a large enough effect; inconclusive = small, poorly fitted or top-dose-only effect, or another doubt; inactive = no such curve, though single readings can be large; an effect the other way counts as inactive or inconclusive.

SMILES	KCNH2 3.1 block	KB-3-1 cytotox	KB-V1 cytotox	MCF10A rereplic	SW480 rerep	KCNH2 WT inh
COc1ccccc1C(=O)Nc1ccc(N2CCN(Cc3ccccc3)CC2)cc1	12.7	i	i	-2.3%	-1.0%	13.6
Cc1csc(SCC(=O)Nc2ccc(F)cc2Cl)n1	1.0	i	i	9.3%	0.8%	-24.7
CCN(CC)S(=O)(=O)c1ccc(NN=C2CCN(C)CC2)c([N+](=O)[O-])c1	13.2	u	i	15.1%	-8.6%	-0.8
CCn1c(C)nc2cc(C(=O)N/N=C/c3cccc(OC)c3O)ccc21	18.0	i	u	u	1.64µM*	17.3
CCc1c(C)sc(NC(=O)CCc2ccc(OC)cc2)c1C(N)=O	0.8	i	20.6µM*	-4.6%	-0.2%	-10.8
O=C(CSc1c(Cl)cccc1Cl)NC1CCCc2ccccc21 (stereo unspecified)	-7.7	i	14.6µM*	15.5%	14.1%	-6.7
O=C(N1CCOCC1)N1CCCC(c2nc(-c3cccs3)no2)C1 (stereo unspecified)	-5.2	i	14.6µM*	2.4%	-2.7%	-9.0
CN(C)c1ccc(Sc2ccc3nc(N)nc(N)c3c2)cc1	-24.0	8.2µM*	8.2µM*	x	x	7.6
CC1=CC(C)(C)N(C(=O)CSc2nnc(-c3ccc(C)cc3)o2)c2ccc(C)cc21	u	u	8.2µM*	u	16.4%	-16.3
Cc1c(Cl)cccc1Nc1ccccc1C(=O)O	10.9	i	i	u	-2.8%	-6.7
COc1ccccc1NC(=O)NCCCN1CCN(c2ccc(F)cc2)CC1	x	i	i	x	x	x
CCC1SC2=NC(C)=C(C(=O)OC)C(c3ccc(C)cc3)N2C1=O (stereo unspecified)	-6.4	i	i	-1.7%	1.1%	-7.3
Cc1ccc(C(=O)Nc2ccccc2C(=O)N2CCN(c3ccccc3)CC2)cc1	1.0	i	i	6.3%	9.0%	-2.0
O=C(Nc1ncc2c(n1)-c1ccccc1CC2)c1cccc(Cl)c1	-2.1	10.3µM*	u	13µM*	u	1.3
CCOC(=O)c1[nH]c(C)c(C(=O)N2CCN(c3cccc(Cl)c3)CC2)c1C	u	i	13µM*	5.5%	-2.8%	15.8
O=S(=O)(NCc1ccc(F)cc1)c1ccc(-n2cccn2)cc1	13.9	i	i	-0.1%	23.6%	1.5
C=CC[C@]12CC=CC(=O)[C@@]1(O)O[C@H](c1ccc(OC)c(OC)c1)[C@H]2C	-1.4	u	u	6.51µM*	u	-11.6
Cc1nnc(SCC(=O)N2c3ccccc3C(C)(c3ccccc3)CC2(C)C)s1 (stereo unspecified)	-16.2	16.4µM*	8.2µM*	u	6.3%	-14.7
O=C(Nc1cccn(Cc2c(Cl)cccc2Cl)c1=O)C1CC1	0.5	i	i	-10.0%	-140.1%	-4.7
CCSc1nc2sc3c(c2c(=O)n1-c1ccccc1)CCN(C(C)C)C3	9.3	i	i	18.4µM*	-1.3%	2.9
CN1C(C(=O)NCc2ccc(OC(F)(F)F)cc2)CC2Cn3c(nc4cc(Cl)c(Cl)cc43)C21 (stereo unspecified)	-78.7*	i	i	u	-31.8%[9.22 µM]	u
CSc1cccc(N2CC(C(=O)Nc3ccccc3N3CCCC3)CC2=O)c1 (stereo unspecified)	9.1	i	i	8.5%	1.6%	10.9
COc1ccc(C2CC(c3ccccc3)=NN2c2ccc(S(N)(=O)=O)cc2)cc1 (stereo unspecified)	4.9	i	u	0.581µM*	16.4µM*	-0.1
Cc1ccc(-n2ncc3c(NCCc4ccccc4)ncnc32)cc1Cl	x	i	i	x	x	x
O=C(N[C@@H](Cc1ccccc1)C(=O)N1CCC2(CC1)NCCc1[nH]cnc12)c1cccc(F)c1	38.2	u	u	9.8%	u	-2.5
SMILES	KCNH2 3.1 block	KB-3-1 cytotox	KB-V1 cytotox	MCF10A rereplic	SW480 rerep	KCNH2 WT inh
CC(C)(C)n1nnnc1C(c1cc2ccccc2o1)N(Cc1ccccc1)Cc1ccccc1 (stereo unspecified)	x	u	20.6µM*	x	x	x
Cc1cccc(C)c1NC(=O)C(c1cccc2ccccc12)n1c(=O)c(-c2cc3ccccc3[nH]2)nc2ccccc21 (stereo unspecified)	x	i	i	x	x	x
COc1ccc(-n2cnnc2SCC(=O)c2cc(C)n(Cc3cccs3)c2C)cc1	-42.6	i	i	u	-4.5%	-13.3
COc1ccccc1N1CCN(C(=O)c2nc(SC)ncc2Cl)CC1	x	4.11µM*	4.11µM*	x	x	x
NS(=O)(=O)c1ccc(NC(=O)COc2ccc(S(=O)(=O)N3CCCC3)cc2)cc1	1.9	i	i	3.3%	-3.8%	-6.6
COC(=O)c1c(NC(=O)C(C)(C)C)sc2c1C(C(=O)OC)CC2 (stereo unspecified)	2.0	u	20.6µM*	19.9%	-3.3%[9.22 µM]	-0.7
COc1ccc(/C(C)=N/OCC(=O)Nc2nc3ccccc3s2)cc1OC	-9.7	u	14.6µM*	u	-115.1%	9.4
COc1cc(/C=C2\NC(=O)NC2=O)cc(Br)c1OC	-3.1	u	5.8µM*	-15.1%	0.0%	-2.1
COc1ccc(NC(=O)Cn2cc(S(=O)(=O)Cc3ccc(F)cc3)c3ccccc32)cc1OC	x	i	i	x	x	x
Cc1ccc(NC(=O)C2CCCN(c3ncnc4onc(C)c34)C2)c(Cl)c1 (stereo unspecified)	x	2.59µM*	u	x	x	x
C=CCNc1nc(N2CCCCC2)c(C#N)c2c1CN(Cc1ccccc1)CC2	-12.8	u	i	16.4µM*	u	14.6
COc1ccc(NC(=O)NCc2ccc3c(c2)OCO3)cc1OC	1.5	i	i	u	-12.7%	-5.3
CC(=O)Nc1ccccc1OC1=N[S+](=O)([O-])c2ccccc21	x	u	i	x	x	x
CC(C)OCCCN(C)C1CCN(S(=O)(=O)c2ccc(-c3cc(C(F)(F)F)no3)s2)CC1	-20.9	16.4µM*	9.2µM*	15.0%	14.6µM*	62.0
COc1cccc(C(=O)N2N=C(c3ccccc3)CC2(O)C(F)(F)F)c1 (stereo unspecified)	13.9	i	16.4µM*	u	0.8%	0.9
Cc1cc(C(=O)NN=C2CCCC2)c2ccccc2n1	5.6	i	i	4.8%	1.2%	-5.0
O=C(CSc1nc2ccccc2n1S(=O)(=O)c1cccc([N+](=O)[O-])c1)NCCc1ccccc1	-23.1	u	3.66µM*	14.5%	-1.8%	-14.2
CC(=O)c1ccc(S(=O)(=O)NCCC(=O)OCC(=O)N(Cc2ccccc2)C(C)(C)C)cc1	-24.5	i	20.6µM*	4.8%	-3.2%	-12.8

High-throughput results (PubChem BioAssay)
